Bioassay records as filed in PubChem.
GPT2 inh: GPT2 alanine aminotransferase inhibition; Potency, µM (top dose mostly 57.7 µM), for inactives: at the highest dose activity change, negative = inhibition, actives largely listed as inhibitors; 100,000 tested, 0.25% active; Q8TD30; Recombinant GPT2, coupled pyruvate oxidase/HRP Amplex Red fluorescence; AID 1671188; also: % is scaled to controls: 0 for no effect and ±100 for the full control effect; nearly all actives have a fitted effect of over 60% in size
Target sequence (Q8TD30 whole entry, looked up): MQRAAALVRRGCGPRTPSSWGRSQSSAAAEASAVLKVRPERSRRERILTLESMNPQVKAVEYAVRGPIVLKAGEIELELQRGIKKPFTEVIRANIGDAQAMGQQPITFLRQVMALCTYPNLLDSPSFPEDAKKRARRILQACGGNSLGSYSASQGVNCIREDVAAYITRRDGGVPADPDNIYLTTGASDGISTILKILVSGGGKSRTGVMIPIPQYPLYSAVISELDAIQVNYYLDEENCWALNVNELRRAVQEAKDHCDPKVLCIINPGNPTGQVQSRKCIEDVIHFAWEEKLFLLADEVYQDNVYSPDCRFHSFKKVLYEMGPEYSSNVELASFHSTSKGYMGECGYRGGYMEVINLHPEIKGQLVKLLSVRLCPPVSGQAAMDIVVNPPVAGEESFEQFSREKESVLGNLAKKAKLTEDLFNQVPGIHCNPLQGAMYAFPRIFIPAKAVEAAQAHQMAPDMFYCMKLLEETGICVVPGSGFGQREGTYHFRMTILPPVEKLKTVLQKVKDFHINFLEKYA
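GPT2 10ng/uL, a-KG 250uM, L-Ala 2mM, HEPES pH7.5 + 0.0001% Tween; 30 min RT. Then Amplex mix (PO/HRP/ThPP), 30 min RT dark, fluorescence. AOA 50uM used as positive control.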
NIH3T3 tox: kills NIH 3T3 cells; 94,000 tested, 4.3% active; AID 1345082; NIH 3T3 viability, CellTiter-Glo ATP luminescence, 48-72 h; Potency, µM (doses to about 96.7 µM), for inactives: at the highest dose activity change, negative = cytotoxicity, most hits filed as inhibitors; also: % is scaled to controls: 0 for no effect and ±100 for the full control effect; nearly all actives have a fitted effect of over 55% in size
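Viability of NIH 3T3 cells after 48 or 72 hr compound treatment at 37 °C was assessed by CellTiter-Glo, with luminescence imaged following a 10 min room-temperature step.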
HEK293 tox: kills HEK 293 cells. HEK 293 viability, ATP luminescence (CellTiter-Glo), 48-72 h. Potency, µM (series often up to 115 µM), without a hit: top-dose activity change, negative = cytotoxicity, most hits filed as inhibitors. 94,000 tested, 6.6% active. AID 1345083; also: % is scaled to controls: 0 for no effect and ±100 for the full control effect; nearly all actives have a fitted effect of over 60% in size
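Cytotoxicity was scored by loss of ATP-coupled luminescence (CellTiter-Glo) in HEK 293 cells. Compound treatment ran 48 or 72 hr at 37 degree Celsius, 5% CO2, 95% humidity.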
FLuc inh-1: blocks purified firefly luciferase enzyme activity; 76,000 tested, 2.5% active; P08659; Potency, µM (doses to about 115 µM), most hits filed as inhibitors; purified P. pyralis luciferase, luminescence, biochemical; AID 1347043; also: % is scaled to controls: 0 for no effect and ±100 for the full control effect; nearly all actives have a fitted effect of over 65% in size
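FLuc 10nM, D-luciferin 10uM, ATP 10uM, Mg acetate 10mM, Tris acetate pH 7.5, Tween/BSA; cpd qHTS; enzyme added last; CCD luminescence.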
hNpr1 antagonist: blocks ANP-stimulated signaling of human Npr1 receptor; Potency, µM (titrated, usually from 46.3 µM), for the others: at the top dose activity change, negative = inhibition, most hits filed as inhibitors; P16066; 76,000 tested, 1.6% active; HEK293 hNpr1 GloSensor cGMP, ANP-stimulated luminescence; calls by dose curve; also: % is scaled to controls: 0 for no effect and ±100 for the full control effect; nearly all actives have a fitted effect of over 60% in size
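Compound pre-incubated 30 min at room temperature on GloSensor-loaded HEK293 cells stably carrying hNpr1 and the pGS-40F cGMP biosensor. Stimulation uses hNppA at 0.1 nM final; luminescence is taken at baseline and 20 min post-agonist.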
FLuc SDR no ATP: firefly luciferase binding stabilization, ATP absent; shares compounds with FLuc inh-1; Purified FLuc-C-HiBiT, Nano-Glo HiBiT luminescence, no ATP; Potency, µM (top dose mostly 32.7 µM), for inactives: top-dose activation (signal gain), most hits filed as activators; 1,300 tested, 7.8% active; also: nearly all actives have a fitted effect of over 55% in size
FLuc SDR ATP: stabilizes firefly luciferase with ATP present | purified FLuc-C-HiBiT + ATP, HiBiT complementation luminescence | 1,300 tested, 8.7% active | Potency, µM (series often up to 32.7 µM), for inactives: top-dose activation (gain of signal), actives largely listed as activators | AID 1963319 | shares compounds with FLuc inh-1;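 also: signal reports ligand binding via conformational change of the enzyme rather than luciferase catalysis; % of control where 0% means no effect; nearly all actives have a fitted effect of over 55% in size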
FLuc inh-2: firefly luciferase enzyme inhibition; 1,300 tested, 42% active; Potency, µM (doses to about 32.7 µM), for inactives: at the top dose activity change, negative = inhibition, actives largely listed as inhibitors; shares compounds with FLuc inh-1; purified FLuc-C-HiBiT enzyme, luciferin luminescence; also: % is scaled to controls: 0 for no effect and ±100 for the full control effect; nearly all actives have a fitted effect of over 70% in size
Starred values were filed as active, the others as inactive; i = inactive; u = inconclusive; x = not tested or not shown; [ ] = dose if it differs, or a comment. Compounds with a hit are over-represented: about 10% of the library has one in this group of screens. Unless noted, calls follow the shape of the dose curve; as a rule, active = well fitted curve in the direction sought with a large enough effect; inconclusive = small, poorly fitted or top-dose-only effect, or another doubt; inactive = no such curve, though single readings can be large; an effect the other way counts as inactive or inconclusive. Potency is read from the fitted curve at half-maximal effect.

SMILES	GPT2 inh	NIH3T3 tox	HEK293 tox	FLuc inh-1	hNpr1 antagonist	FLuc SDR no ATP	FLuc SDR ATP	FLuc inh-2
COCC1CN(C2CCC2)CC12CCN(C(=O)c1ccc3ncccc3c1)CC2 (centres undefined)	2%	-9%	-16%	x	x	x	x	x
c1c(CC2CCCCC2)nnn1[C@H]1CO[C@H]2[C@@H]1OC[C@@H]2NCC1CCCCC1	i	u	u	i	-21%[70.6 µM]	x	x	x
CCN(CC)c1cc(CCC(=O)O)ccn1	i	1%	-7%	6.3µM*	-27%	13%	1.6µM*	1.4µM*
Cc1ccc(NC2CCCN(C(=O)Cc3c[nH]c(=O)n(C)c3=O)C2)cc1C (centres undefined)	i	-14%	-9%	i	-1%	x	x	x
CCc1ccccc1NC(=O)c1nnn(-c2ccc(F)cc2)c1C	x	x	x	x	x	30%	19%	u
O=C(NCc1ccoc1)c1ccc2nc(-c3ccc(F)cc3)cn2c1	2%	u	u	5.6µM*	-6%	20%	15%	u
CCCc1nc(C(=O)N2CCN(c3nc4ccccc4s3)CC2)cs1	0%[11.5 µM]	u	u	i	u	x	x	x
CN1CCC(N2CC[C@H](CO)[C@H](N(C)C)C2)CC1	-1%	3%	-6%	i	-2%	x	x	x
O=C(NCCCn1cccn1)C1CN(S(=O)(=O)c2cccs2)CC12CCCCC2 (centres undefined)	i	-22%	-8%	i	-5%	x	x	x
Cc1noc(C)c1CN1CCc2ncc(C(=O)Nc3ccccc3)n2CC1	i	u	-23%[172 µM]	i	-2%[70.6 µM]	x	x	x
Nc1nc2c([nH]c(=O)n2C2OC(CO)C(O)C2O)c(=O)[nH]1 (centres undefined)	x	x	x	x	x	14%	8%	0%
O=S(=O)(Nc1cccn2ncnc12)c1ccc(C2CCCCC2)cc1	i	u	u	i	u	x	x	x
COCCn1c2c(c(=O)n1-c1ccccc1)CCN(C(=O)c1ccccc1)C2	-1%[88.5 µM]	u	i	i	2%[70.6 µM]	x	x	x
CN(C)C1CCN(c2ncnc3c2cnn3-c2ccccc2)CC1	x	x	x	x	x	13%	11%	-6%
Cn1cnc(S(=O)(=O)N2CCCC(OCc3noc(-c4cccnc4)n3)C2)c1 (centres undefined)	i	-1%	i	x	x	x	x	x
CC[n+]1c(/C=C/N(C)c2ccccc2)n(-c2ccccc2)c2ccc(-c3nc4ccccc4s3)cc21	x	x	x	x	x	9%	7%	u
CCOc1ccc(-c2cc3c(=O)n(CCNC(=O)c4ccncc4)ccn3n2)cc1	-1%	-6%	u	6.3µM*	-17%	u	u	3.5µM*
CCCNc1cc(N2CCC(CCC(=O)Nc3ccc4c(c3)OCCO4)CC2)ncn1	i	-19%	-26%	11µM*	u	28%	u	9.9µM*
Cn1ccnc1CN1CCNc2cc(Nc3ccccc3)ncc2C1	-5%[88.5 µM]	u	u	4.5µM*	-14%[70.6 µM]	26%[49.3 µM]	17%[49.3 µM]	u
Cc1ccc(NC(=O)c2ccc3c(c2)N(C)C2CCCCCN2C3=O)cc1 (centres undefined)	i	u	u	u	3%	x	x	x
CCC(CC)COC(=O)[C@H](C)N[P@](=O)(OC[C@H]1O[C@@](C#N)(c2ccc3c(N)ncnn23)[C@H](O)[C@@H]1O)Oc1ccccc1	x	x	x	x	x	7%	5%	-6%
O=C(c1cc(Cl)ccc1F)N1CCC(Cc2nc(-c3cnccn3)no2)CC1	i	u	u	i	0%	x	x	x
O=C(N[C@H]1CCN2C(=O)c3ccccc3NC(=O)[C@@H]2C1)c1cnccn1	-16%[88.5 µM]	-26%[174 µM]	-17%[172 µM]	i	3%[70.6 µM]	x	x	x
CC(=O)c1cccc(NC(=O)c2nc3ccccc3n(C)c2=O)c1	x	x	x	x	x	4.4µM*	u	3.1µM*
Cc1cc2ncc(C(=O)N(C)Cc3cccnc3)cn2n1	-13%[88.5 µM]	i	i	x	x	x	x	x
SMILES	GPT2 inh	NIH3T3 tox	HEK293 tox	FLuc inh-1	hNpr1 antagonist	FLuc SDR no ATP	FLuc SDR ATP	FLuc inh-2
COc1cccc(-n2nnc(-c3nc(-c4ccccc4F)no3)c2C)c1	x	x	x	x	x	18%	u	5.6µM*
Cc1ccc(C2NC(=O)N(CC(=O)Nc3ccccc3)C3=C2C(=O)OC3)cc1 (centres undefined)	4%	u	u	i	-9%	x	x	x
Cc1cnc(CCNC(=O)Nc2ccc3c(c2)OCCO3)n1C1CC1	i	-21%	-25%	6.3µM*	-15%	19%	16%	u
O=C(NCCN1CCCCC1)C1CCCN(c2cnc3nccnc3c2)C1 (centres undefined)	i	-10%	-17%	i	-7%	x	x	x
N#Cc1cccnc1-c1cccc(C(=O)NCCN[S+](=O)([O-])c2cccc(C(F)(F)F)c2)c1	2%	-28%	u	x	x	x	x	x
COc1ccccc1Nc1ccnc(N2CCCC(C(=O)NCCc3ccc(F)cc3)C2)n1 (centres undefined)	i	u	u	x	x	x	x	x
O=C(c1nnc(CN2CCN(c3ccccn3)CC2)n1-c1cccnc1)N1CCC[C@@H]1c1cccc(F)c1	i	u	i	i	-2%	x	x	x
CCOc1cccc(CNC(=O)C2CCN(C(=O)c3ncn4c3COC(c3ccccc3)C4)CC2)c1 (centres undefined)	5%	-2%	13%	14µM*	-12%	16%	u	u
CNCCN1C(=O)CC[C@H]2CN(C(=O)Cc3c(C)noc3C)CC[C@H]21	i	i	-3%	i	13%	x	x	x
Clc1ccc(-c2cn3cc(Cc4ccccc4)sc3n2)cc1	x	x	x	x	x	30%	u	0.79µM*
CC(=O)N1CC(N2C(=O)c3c(c(C)nn3-c3ccccc3)C2C2CC2)C1 (centres undefined)	x	u	4%[172 µM]	x	x	x	x	x
Cc1ccc(NC(=O)c2ccc3c(c2)N(C)C2CCCN2C3=O)cc1C (centres undefined)	3%	-4%	2%	13µM*	-1%	11%	u	u
O=C(Cc1ccc(CO)cc1)N1CCOC(C(F)(F)F)C1 (centres undefined)	i	i	i	i	2%	x	x	x
COc1ccc(-c2nc(C3CC3)nc3c2CCN(Cc2ccsc2)CC3)cc1	i	u	u	x	x	x	x	x
COc1ccc(N2CCN(c3nc(C(=O)NCc4ccco4)cs3)CC2)cc1	u	u	u	i	-25%	x	x	x
Cc1c(NC(=O)Cc2ccccc2)cccc1-c1nc2ccccc2s1	x	x	x	x	x	u	17%	u
CC(C)(C)CN1CCNc2cc(Nc3ccccc3)ncc2C1	u	50µM*	u	2.2µM*	u	u	17%[49.3 µM]	7.2µM*
CCNC(=O)N1CCC(c2noc(-c3ccccc3)n2)C1 (centres undefined)	3%	-10%	-2%	i	7%	x	x	x
COc1ccc(C(=O)Nc2cc(S(=O)(=O)c3ccc(Cl)cc3)c(O)c(C)c2C)cc1	x	x	x	x	x	19%	14%	-14%
Cc1ccc(C2Cn3nnc(C(=O)N4CCC(C(=O)Nc5ccc(F)cc5)CC4)c3CO2)cc1 (centres undefined)	-2%	-8%	-19%	11µM*	-13%	14%	u	u
